Data published in PubChem BioAssay.
Calls of active or inactive are those of the source. Unless noted, how the calls were made is not given here.

Tests used:
[1] = anti-His antibody binders, primary screen, artefact control for SMM control protein annotation, biochemical, small-molecule microarray, 635 nm fluorescence (AID 1128); details: anti-His Alexa647 antibody binding, higher = more signal;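 further: score merges feature fluorescence with signal-to-noise for each printed compound spot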
[2] = system: Human papillomavirus type 1a E7 protein (residues 1-88); assay: HPV1a E7 small-molecule binders, primary screen, biochemical, small-molecule microarray, residues 1-88, 635 nm (AID 1129); details: small-molecule microarray binding, fluorescence 635 nm; higher = more signal
[3] = biological target: Focal adhesion kinase 1 (Homo sapiens) (UniProt Q05397); assay: small-molecule microarray binders of FAK, primary screen, biochemical, 635/667 nm fluorescence, BSA, DTT (AID 1130); details: PTK2 binding, 635 nm fluorescence, higher = more signal;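 further: composite of spot emission at 667 nm and signal to noise over triplicate slides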
[4] = system: Fibrinogen (Alexa647-labelled); assay: fibrinogen binders on compound microarrays, profiling panel, artefact control for SMM control-protein annotation, biochemical, small-molecule microarray, 635/667 nm fluorescence (AID 1131); details: fibrinogen-A647 binding fluorescence, higher = more signal;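 further: z-score merges 667 nm fluorescence with per-spot signal-to-noise over triplicate slides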
[5] = biological target: Follistatin (Homo sapiens) (UniProt P19883); assay: follistatin binders on small-molecule microarrays, primary screen, biochemical, small-molecule microarray, 635/667 nm fluorescence (AID 1132); details: FST binding, 635 nm fluorescence, higher = more signal
[6] = biological target: Fibroblast growth factor 2 (Homo sapiens) (UniProt P09038); assay: FGF2 binders on small-molecule microarrays, primary screen, biochemical, small-molecule microarray, 635/667 nm fluorescence (AID 1133); details: small-molecule microarray binding, FGF2, fluorescence 635/667; higher = more signal
[7] = mitochondrial membrane potential change in A549 cells, profiling panel, cell-based, JC-1 fluorescence, basal, 24 h, 100 nL (AID 1138); details: higher = more signal;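 further: A549 lung adenocarcinoma cells under basal conditions with no added stimulus; test concentration not given here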
Lefty1 = Lefty1 binders on small-molecule microarrays, primary screen, biochemical, small-molecule microarray, 635/667 nm fluorescence (AID 1139); details: small-molecule microarray binding, fluorescence 635/667; higher = more signal
[8] = system: wheat germ agglutinin (Triticum aestivum), Alexa647-labelled; assay: wheat germ agglutinin binders on compound microarrays, profiling panel, artefact control for SMM control-protein annotation, biochemical, small-molecule microarray, 635/667 nm fluorescence (AID 1140); details: WGA-A647 binding, 635 nm fluorescence, higher = more signal;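 further: score merges 667 nm feature emission with signal to noise over triplicate slides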
[9] = biological target: Luciferin 4-monooxygenase (Photinus pyralis) (UniProt P08659); assay: firefly luciferase enzyme inhibitors, primary screen, biochemical, luminescence, purified enzyme, 2006 set (AID 1141); details: SteadyGlo luminescence, 30 min, higher = more signal, called active from +8 up or from −8 down;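 further: cell-free assay with purified firefly luciferase at 100 ng per well in PBS; test concentration not given here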
[10] = system: Wnt5a (protein binding on small-molecule microarray); assay: Wnt5a binders on small-molecule microarray, primary screen, biophysical, 635/667 nm fluorescence (AID 1142); details: 635 nm fluorescence, higher = more signal;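 further: fluorescence read at 667 nm with signal to noise per printed feature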
[11] = cell viability in Huh7 cells, primary screen, cytotoxicity control for HCV replication inhibitor project, CellTiter-Glo luminescence, basal, 48 h (AID 1143); details: Huh7 HCV replicon, higher = more signal, called active from +8 up or from −8 down;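 further: Huh7 hepatoma cells carrying a hepatitis C replication reporter with no stimulus; test concentration not given here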
[12] = P. aeruginosa biofilm formation inhibitors, primary screen, PAO1 strain, BacTiter-Glo luminescence, LB-PBS (AID 1144); details: 12 h, higher = more signal
[13] = CREB reporter modulators without forskolin, primary screen, cell-based, PC12, CRE-LacZ reporter, unstimulated (AID 1145); details: no forskolin, luminescence, 4.5 h, higher = more signal, called active from +8 up or from −8 down
[14] = CREB reporter modulators under forskolin, primary screen, cell-based, PC12, CRE-LacZ reporter, forskolin-stimulated (AID 1146); details: luminescence, 4.5 h, higher = more signal, called active from +8 up or from −8 down;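 further: PC12 cells with 6xCRE LacZ reporter stimulated by forskolin 10 µM; beta-galactosidase reporter signal reflecting CREB driven transcription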
[15] = biological target: Streptavidin (Streptomyces avidinii) (UniProt P22629); assay: streptavidin binders on small-molecule microarray, primary screen, artefact control for SMM compound annotation, biophysical, 635/667 nm fluorescence (AID 1147); details: streptavidin binding, higher = more signal;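 further: signal reflects streptavidin binding to arrayed compounds as a control protein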
[16] = small-molecule binders of probe aInhba, primary screen, biochemical, small-molecule microarray, 635/667 nm fluorescence (AID 1148); details: higher = more signal;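 further: score merges 667nm spot fluorescence with signal-to-noise for antibody binding to printed compounds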
Torsin-1A (Homo sapiens) [17] = biological target: Torsin-1A (Homo sapiens) (UniProt O14656); assay: torsin A binders from cell lysate, primary screen, small-molecule microarray, wild-type, 635/667 nm (AID 1149); details: COS7 hTOR1A-WT lysate, 635 nm fluorescence, higher = more signal
Torsin-1A (Homo sapiens) [18] = biological target: Torsin-1A (Homo sapiens) (UniProt O14656); assay: small-molecule binders of mutant TOR1A in lysate, primary screen, cell lysate, small-molecule microarray, COS7 lysate, 635/667 nm fluorescence (AID 1150); details: COS7 hTOR1A mutant lysate, 635 nm fluorescence, higher = more signal;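 further: score pools 667 nm emission and signal to noise measuring lysate protein binding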
[19] = system: Sonic hedgehog protein (Shh); assay: small-molecule binders of Shh protein, primary screen, biochemical, small-molecule microarray, 635/667 nm fluorescence (AID 1151); details: small-molecule microarray binding, 635 nm fluorescence; higher = more signal;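 further: Shh protein binding to compounds spotted on small-molecule microarray slides; score combines spot fluorescence intensity with signal-to-noise across triplicate slides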

Chain of Focal adhesion kinase 1 (Homo sapiens) (Q05397 whole entry, looked up): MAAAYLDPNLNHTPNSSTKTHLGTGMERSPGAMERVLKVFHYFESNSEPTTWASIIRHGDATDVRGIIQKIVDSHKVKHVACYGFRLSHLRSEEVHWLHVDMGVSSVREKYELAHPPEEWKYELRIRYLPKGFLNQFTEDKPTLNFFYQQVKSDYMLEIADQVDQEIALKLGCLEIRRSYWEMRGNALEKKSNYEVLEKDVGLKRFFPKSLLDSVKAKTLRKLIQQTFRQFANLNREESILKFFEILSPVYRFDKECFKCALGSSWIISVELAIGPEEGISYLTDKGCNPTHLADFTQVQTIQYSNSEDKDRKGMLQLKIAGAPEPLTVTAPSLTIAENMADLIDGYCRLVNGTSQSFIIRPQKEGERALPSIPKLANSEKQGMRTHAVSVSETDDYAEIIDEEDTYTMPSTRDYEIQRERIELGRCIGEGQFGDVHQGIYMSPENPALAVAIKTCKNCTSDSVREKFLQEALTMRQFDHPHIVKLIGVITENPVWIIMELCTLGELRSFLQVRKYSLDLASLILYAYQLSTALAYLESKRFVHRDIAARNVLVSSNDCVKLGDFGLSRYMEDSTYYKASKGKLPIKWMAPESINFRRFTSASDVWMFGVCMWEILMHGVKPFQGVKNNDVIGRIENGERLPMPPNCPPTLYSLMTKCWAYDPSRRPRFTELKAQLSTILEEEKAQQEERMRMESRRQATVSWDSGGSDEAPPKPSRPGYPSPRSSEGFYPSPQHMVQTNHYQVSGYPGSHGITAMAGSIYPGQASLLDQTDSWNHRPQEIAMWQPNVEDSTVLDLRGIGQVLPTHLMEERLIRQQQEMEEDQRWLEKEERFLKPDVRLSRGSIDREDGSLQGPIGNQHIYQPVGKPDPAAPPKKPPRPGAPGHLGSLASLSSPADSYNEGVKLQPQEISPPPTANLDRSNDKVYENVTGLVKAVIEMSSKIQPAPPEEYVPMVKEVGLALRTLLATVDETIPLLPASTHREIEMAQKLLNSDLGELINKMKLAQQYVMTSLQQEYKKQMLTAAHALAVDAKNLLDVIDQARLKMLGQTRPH
Chain of Streptavidin (Streptomyces avidinii) (P22629 whole entry, looked up): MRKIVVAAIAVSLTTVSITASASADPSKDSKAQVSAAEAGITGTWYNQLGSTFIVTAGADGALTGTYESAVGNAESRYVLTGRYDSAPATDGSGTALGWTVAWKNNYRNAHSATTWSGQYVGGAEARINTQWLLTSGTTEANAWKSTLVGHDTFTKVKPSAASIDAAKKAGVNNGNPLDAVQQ
Chain of Luciferin 4-monooxygenase (Photinus pyralis) (P08659 whole entry, looked up): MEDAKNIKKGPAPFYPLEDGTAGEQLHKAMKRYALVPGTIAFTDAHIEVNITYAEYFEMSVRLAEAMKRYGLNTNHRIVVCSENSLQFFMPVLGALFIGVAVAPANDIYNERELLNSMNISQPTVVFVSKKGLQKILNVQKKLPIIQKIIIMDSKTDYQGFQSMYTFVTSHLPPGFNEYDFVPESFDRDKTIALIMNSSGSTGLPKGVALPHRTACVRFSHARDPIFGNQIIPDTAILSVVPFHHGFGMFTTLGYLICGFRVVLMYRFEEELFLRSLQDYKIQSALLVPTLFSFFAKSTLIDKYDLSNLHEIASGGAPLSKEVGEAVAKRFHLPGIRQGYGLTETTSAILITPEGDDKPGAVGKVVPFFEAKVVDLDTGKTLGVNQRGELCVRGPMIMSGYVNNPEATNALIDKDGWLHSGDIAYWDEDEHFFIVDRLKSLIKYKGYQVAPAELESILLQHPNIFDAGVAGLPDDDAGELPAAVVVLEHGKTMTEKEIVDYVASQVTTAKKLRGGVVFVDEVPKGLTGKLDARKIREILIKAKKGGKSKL
Chain of Torsin-1A (Homo sapiens) (O14656 whole entry, looked up): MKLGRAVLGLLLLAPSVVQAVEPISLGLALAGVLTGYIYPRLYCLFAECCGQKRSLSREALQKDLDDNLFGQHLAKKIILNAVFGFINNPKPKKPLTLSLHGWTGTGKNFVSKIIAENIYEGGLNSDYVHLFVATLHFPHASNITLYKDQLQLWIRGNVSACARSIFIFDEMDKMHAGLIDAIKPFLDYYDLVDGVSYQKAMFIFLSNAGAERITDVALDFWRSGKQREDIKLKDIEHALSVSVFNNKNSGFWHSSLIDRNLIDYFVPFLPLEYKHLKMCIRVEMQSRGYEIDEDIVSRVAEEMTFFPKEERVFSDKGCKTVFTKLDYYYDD
Chain of Fibroblast growth factor 2 (Homo sapiens) (P09038 whole entry, looked up): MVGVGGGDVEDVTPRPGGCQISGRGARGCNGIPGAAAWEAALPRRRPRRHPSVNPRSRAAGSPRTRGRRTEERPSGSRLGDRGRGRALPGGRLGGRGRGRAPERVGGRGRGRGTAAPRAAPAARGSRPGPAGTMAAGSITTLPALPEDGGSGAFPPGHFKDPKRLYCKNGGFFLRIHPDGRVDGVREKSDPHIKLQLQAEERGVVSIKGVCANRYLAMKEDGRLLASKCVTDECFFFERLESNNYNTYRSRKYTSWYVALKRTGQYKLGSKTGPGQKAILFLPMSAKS
Chain of Follistatin (Homo sapiens) (P19883 whole entry, looked up): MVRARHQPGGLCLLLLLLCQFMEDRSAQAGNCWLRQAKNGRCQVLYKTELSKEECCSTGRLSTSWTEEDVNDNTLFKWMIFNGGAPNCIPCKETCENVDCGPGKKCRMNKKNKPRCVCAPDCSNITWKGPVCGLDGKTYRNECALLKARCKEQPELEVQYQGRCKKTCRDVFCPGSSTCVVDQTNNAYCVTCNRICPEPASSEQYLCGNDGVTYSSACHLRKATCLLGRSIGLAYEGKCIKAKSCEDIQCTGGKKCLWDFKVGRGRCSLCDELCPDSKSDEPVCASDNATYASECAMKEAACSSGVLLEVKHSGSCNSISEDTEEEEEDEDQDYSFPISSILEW

| SMILES | composite z-score [1] | composite z-score [2] | composite z-score [3] | composite z-score [4] | composite z-score [5] | composite z-score [6] | z-score [7] | composite z-score (Lefty1) | composite z-score [8] | z-score [9] | composite z-score [10] | z-score [11] | z-score [12] | z-score [13] | z-score [14] | composite z-score [15] | composite z-score [16] | composite z-score (Torsin-1A (Homo sapiens) [17]) | composite z-score (Torsin-1A (Homo sapiens) [18]) | composite z-score [19] |
| --- | --- | --- | --- | --- | --- | --- | --- | --- | --- | --- | --- | --- | --- | --- | --- | --- | --- | --- | --- | --- |
| CO[C@H]1O[C@H](CO)[C@@H](OC(=O)Nc2ccc(Oc3ccccc3)cc2)[C@H](OC(=O)Nc2ccccc2-c2ccccc2)[C@@H]1OC(=O)Nc1ccccc1-c1ccccc1 | 0.818 | 1.07 | 0.263 | 0.964 | 0.595 | 0.295 | -0.426 | 0.841 | 0.773 | -0.69 (inactive) | 0.58 | -4.64 (inactive) | -0.935 (inactive) | -0.198 (inactive) | -0.355 (inactive) | 0.819 | 0.588 | -0.21 | 0.408 | 0.74 |
| COCCOC(=O)N1C(=O)[C@@]2(c3cc(C#CC4=CCCCC4)ccc31)[C@H](C(=O)N1CCN(c3ncccn3)CC1)[C@H]1C(=O)O[C@H](c3ccccc3)[C@H](c3ccccc3)N1[C@@H]2c1ccc(O)cc1 | 1.26 | 1.19 | 0.778 | 0.804 | 1.21 | 0.29 | -1.05 | 0.819 | 1.11 | -0.94 (inactive) | 0.282 | -1.17 (inactive) | -0.13 (inactive) | 0.761 (inactive) | -0.0066 (inactive) | 0.45 | -0.0736 | 0.714 | 0.296 | 1.5 |
| COc1ccc([Si](C)(C)[C@@H]2[C@@H](CCn3cc([C@H](O)c4ccccc4)nn3)O[C@]3(C(=O)N(Cc4ccc(N5CCOC5=O)cc4)c4ccccc43)[C@H]2C)cc1 | 0.551 | 1.06 | -0.0646 | 0.851 | 1.07 | 1.04 | 0.708 | 1.14 | 0.616 | 0.82 (inactive) | 0.127 | -3.81 (inactive) | -0.41 (inactive) | -0.0533 (inactive) | -0.0224 (inactive) | 0.204 | -0.128 | 1.15 | 1.14 | 1.85 |
| COc1ccc(CCNC(=O)[C@@]2(Sc3ccc(C)cc3)CC(=O)N(Cc3cc(C(F)(F)F)cc(C(F)(F)F)c3)[C@@H]2c2ccc(CO)cc2I)cc1 | -0.361 | -0.162 | 0.368 | 0.562 | 0.801 | -0.525 | 0.345 | 0.012 | -0.0603 | 0.664 (inactive) | -0.466 | -0.73 (inactive) | -0.623 (inactive) | -0.554 (inactive) | 1.05 (inactive) | 0.762 | 0.0184 | 0.579 | -0.145 | 0.697 |
| COc1ccc([Si](C)(C)[C@H]2[C@H](CCn3cc([C@H](O)c4ccccc4)nn3)O[C@@]3(C(=O)N(Cc4cccc(N5C(=O)c6cccc7cccc5c67)c4)c4ccccc43)[C@@H]2C)cc1 | -0.953 | -0.859 | -0.435 | -0.678 | -1.64 | -1.03 | 0.647 | -1.36 | -0.76 | 0.119 (inactive) | -0.302 | -3.31 (inactive) | 0.789 (inactive) | -0.142 (inactive) | 1.01 (inactive) | -0.713 | -0.176 | -0.601 | -0.437 | -0.0819 |
| CC(C)CNC(=O)[C@@H]1c2ccccc2C(=O)N(Cc2cc(F)cc(C(F)(F)F)c2)[C@H]1c1ccc(CO)cc1 | 0.437 | 0.538 | 0.0403 | 0.626 | 1.02 | 0.721 | 2.47 | -0.0543 | 0.042 | -1.38 (inactive) | 0.342 | -0.959 (inactive) | 0.96 (inactive) | 0.001 (inactive) | -0.372 (inactive) | 0.111 | 0.117 | 0.71 | 0.192 | 0.465 |
| COc1ccc(C(O)C2C=CC3C(=O)N(c4ccccc4)C(=O)C3N2Nc2ccccc2)cc1OCc1ccccc1 (stereo not given) | 0.621 | 1.24 | 0.315 | 0.942 | 1.22 | -0.132 | -0.0208 | 0.788 | 1.22 | -0.414 (inactive) | 0.302 | 0.197 (inactive) | -1.12 (inactive) | 0.0535 (inactive) | 0.414 (inactive) | 0.887 | 0.185 | 0.867 | 0.887 | 0.81 |
| COCCOC(=O)N1C(=O)[C@@]2(c3ccccc31)[C@H](c1ccc(OCCO)cc1)N1[C@H](c3ccccc3)[C@H](c3ccccc3)OC(=O)[C@H]1[C@@H]2C(=O)Nc1nc2ccccc2s1 | 1.6 | 1.2 | 0.72 | 0.942 | 1.24 | 1.05 | -2.22 | 0.518 | 0.433 | -2.98 (inactive) | 0.528 | -1.49 (inactive) | -0.58 (inactive) | 0.505 (inactive) | 11.9 (active) | 0.962 | 0.239 | 0.73 | 0.558 | 1.1 |
| COCCOC(=O)N1C(=O)[C@@]2(c3cc(C#CC4(O)CCCCCC4)ccc31)[C@H](C(N)=O)[C@H]1C(=O)O[C@H](c3ccccc3)[C@H](c3ccccc3)N1[C@@H]2c1ccccc1OCCO | 1.84 | 1.22 | 0.988 | 0.662 | 1.17 | 1.56 | -0.994 | 0.569 | 0.26 | -0.806 (inactive) | 0.507 | -6.12 (inactive) | 0.533 (inactive) | 0.0921 (inactive) | 0.0643 (inactive) | 0.143 | -0.522 | 0.329 | 0.445 | 1.34 |
